# Compound activity deposited in PubChem BioAssay by National Center for Advancing Translational Sciences (NCATS).
# Shown are actives, neighbours in structure and some others; about 5.5% of the full set was active somewhere.
# CtBP-E1A blk = blocks the CtBP interaction with E1A; AlphaScreen GST-E1A/His-CtBP binding, 1536-well; active compounds read low; activity change, % (no concentration beside the values); hit rate 0.49% among 340,000; AID 651724; in the data active = activity change below about -65%; inconclusive = mostly about -30% to -63%; also: % is scaled to controls: 0 for no effect and ±100 for the full control effect
#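 Steps: dispense buffer (Tris pH 8.0, NaCl 300 mM, TCEP 1 mM, BSA, Tween 20); add 5X protein mix (GST-E1A, His-CtBP, 125 nM each); pin 23 nL compound; 2 h at 37 °C, dark; add 5X beads (50 ug/mL); 1 h; read.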
# Six1-Eya2 inh = Six1/Eya2 interaction inhibition; Q15475+O00167; AlphaScreen GST-Six1/His-Eya2 binding, biochemical; active compounds read low; activity change, % (concentration not given with the values); hit rate 0.56% among 360,000; in the data active = activity change below about -65%; inconclusive = mostly about -30% to -63%; also: % is scaled to controls: 0 for no effect and ±100 for the full control effect
#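 AlphaScreen with GST-Six1 and His-Eya2 (5X mix: 250 nM and 500 nM), glutathione donor and nickel acceptor beads; buffer 50 mM Tris pH 8.0, 300 mM NaCl, 1 mM TCEP; 1 h at 37 C in the dark.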
# CBFb RUNX1 block = CBF-beta/RUNX1 interaction disruption; AlphaScreen CBFb-His/RUNX1-biotin binding, biochemical; Q01196+Q13951; Potency, µM (highest dose often 59.8 µM), inactives show top-dose activity, negative = inhibition, actives largely listed as inhibitors; 230,000 tested, under 10 active; also: % of control where 0% means no effect
#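 Read-out: AlphaScreen. Format: His-CBF-beta with biotinylated RUNX1 (30 nM each) preincubated 20 min, compound 15 min, Ni-chelate plus streptavidin beads 90 min; room temperature throughout.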
# Gal4-VP16 FLuc = inhibits Gal4-VP16 luciferase reporter, ROR gamma counter-screen; Drosophila S2 Gal4-VP16 UAS-luciferase, luminescence, 20 h; Potency, µM (top dose mostly 53.6 µM), without a hit: at the top dose activity, negative = inhibition, most hits filed as inhibitors; hit rate 3.5% among 310,000;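 also: Gal4-VP16 expression switched on by copper sulfate through the metallothionein promoter; potency is read from the fitted curve at half-maximal effect; % is scaled to controls: 0 for no effect and ±100 for the full control effect; nearly all actives have a fitted effect of over 50% in size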
# RORgamma inh = inhibitors of mouse ROR gamma transcriptional activity; P51450; Drosophila S2 Gal4-RORgamma UAS-luciferase reporter, 20 h; Potency, µM (top dose mostly 53.6 µM), without a hit: at the highest dose activity change, negative = inhibition, hits mostly inhibitors; hit rate 5.4% among 310,000; also: potency is read from the fitted curve at half-maximal effect; % is scaled to controls: 0 for no effect and ±100 for the full control effect; nearly all actives have a fitted effect of over 60% in size
#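 Read-out: Photinus luciferase luminescence; inhibitors lower reporter signal. Insect Schneider cells with Gal4-ROR gamma fusion under metallothionein promoter, UAS reporter; 700 uM final copper sulfate induction, 20 hr, ambient temperature.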
# MBNL1 CUG block = MBNL1-poly(CUG) RNA binding inhibition; Q9NR56; TR-FRET MBNL1-His/biotin-(CUG)12 binding, 665/545 ratio; hit rate 0.036% among 280,000; Potency, µM (highest dose often 57.5 µM), inactives show top-dose activity change, negative = inhibition, actives largely listed as inhibitors; active = well fitted inhibition curve with a large enough effect in the signal ratio, with a control signal flat, not every such curve was filed as active; inconclusive = small, poorly fitted or top-dose-only effect, or effect the other way, or a change in a side signal; inactive = no such curve, though single readings can be large or run the other way; the % refers to the signal ratio; also: potency is read from the fitted curve at half-maximal effect; % is scaled to controls: 0 for no effect and ±100 for the full control effect
#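 TR-FRET between His-tagged MBNL1 and biotin-(CUG)12 RNA, detected with Tb anti-His antibody (0.055 ng/ul) and streptavidin-XL665 (5 nM), 60 min at room temperature. Compounds titrated 92 nM to 58 uM; 665/545 nm ratio normalized to buffer and complex controls.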
# * = called active by the depositor; ? = inconclusive; . = no result shown; [ ] = another dose, or the depositor's remark. Unless noted, calls follow the shape of the dose curve; as a rule, active = well fitted curve in the direction sought with a large enough effect; inconclusive = small, poorly fitted or top-dose-only effect, or another doubt; inactive = no such curve, though single readings can be large; an effect the other way counts as inactive or inconclusive.
SMILES,CtBP-E1A blk,Six1-Eya2 inh,CBFb RUNX1 block,Gal4-VP16 FLuc,RORgamma inh,MBNL1 CUG block
CN(C)CCCN(C(=O)c1ccc([N+](=O)[O-])s1)c1nc2cc3c(cc2s1)OCCO3,-7,-11,.,?,13µM*,?
CSC1=C(C#N)C(c2ccccc2Cl)C2=C(N1)c1ccccc1C2=O (configuration not stated),1,-3,0%,12%,-14%,6%
CN1CC(=O)NC1=NC(=O)C12CC3CC(CC(C3)C1)C2,-3,6,-6%,4µM*,2.2µM*,8%
CC1(C)C2CC=C(/C=N/NC(=S)NCCc3ccccc3)C1C2 (configuration not stated),0,1,-10%,7.1µM*,2µM*,-3%
Cc1cc(C(=O)N/N=C/c2c(C)nn(-c3ccccc3)c2Cl)n[nH]1,-8,-3,0%,8%,14%,-3%
Cc1ccccc1C(=O)N1CCN(c2ccc(NC(=S)NC(=O)c3cccs3)cc2)CC1,.,-20,-6%,5.6µM*,2.8µM*,6%
Cc1c(CC(=O)N[C@@H](C)C(=O)O)c(=O)oc2c(C)c3occ(-c4ccccc4)c3cc12,-83*,-65*,.,0%,0%,1%
Fc1ccc(-c2nnc(-c3ccc(Cl)cc3Cl)o2)cc1,2,-1,5%,10µM*,14µM*,3%
Cc1[nH]n(-c2ccccc2)c(=O)c1/C=N/NC(=O)c1cccc([N+](=O)[O-])c1,?,?,-4%,2.5µM*,1µM*,-3%
COc1ccc(C(=O)Nc2nnc(-c3ccccc3)o2)cc1OC,-19,?,-10%,1µM*,0.56µM*,2%
COc1ccc(S(=O)(=O)N(C)C)cc1NC(=O)c1ccc2c(c1)NC(=O)C(C)S2 (configuration not stated),.,-6,.,.,.,.
Cc1ccc2[nH]c(=O)c(NC(N)=S)nc2c1,?,?,-5%,?,11µM*,?
COC(=O)c1cc2c(-c3ccccc3)c(C)c3ccccn3c-2c1C(=O)OC,?,-69*,.,-7%,-32%,54%
CC(C)(C)n1nnnc1C(c1ccc(C(F)(F)F)cc1)N(Cc1ccc(F)cc1)Cc1ccco1 (configuration not stated),18,5,4%,?,?,4%
COc1ccc(NC(=O)CSc2nc3ccncc3[nH]2)c(OC)c1,.,-2,.,-6%,-10%,-1%
CCOc1ccc(-n2c(N)c(-c3nc4ccccc4n3C)c3nc4ccccc4nc32)cc1,1,7,3%,1.3µM*,1µM*,-14%
COc1ccc(C(=O)NCC2(c3ccc(OC)c(OC)c3)CCCC2)c(OC)c1,-4,-2,.,1%,26%,3%
Cc1ccc(C2=NN=C(NC(=O)CSc3nc(C)cc(C)n3)SC2)cc1,.,.,-23%,?,?,14%
Cc1nn(-c2ccc(C(=O)Nc3nnc(C4CC4)s3)cc2)c(C)c1Cl,-1,5,-1%,1%,-2%,-5%
Cc1ccc(NC(=S)Nc2ccc3cn[nH]c3c2)cc1C,-2,-5,5%,5µM*,13µM*,6%
COc1ccc(C2N=C(c3ccccc3)C(C)(C)N2O)cc1OC (configuration not stated),0,-1,1%,-17%,10µM*,-10%
CC(=O)OC[C@@]12C(=O)[C@@H](O)[C@@H](C)[C@]3(C[C@@H](c4ccoc4)O[C@@H]3OC(C)=O)[C@H]1CCC[C@]21CO1,.,.,-16%,4%,-13%,.
Clc1cccc(Cl)c1/C=C/c1nc2ccccc2[nH]1,13,11,23%,?,11µM*,16%
O=c1c2ccccc2nc(-c2ccccc2)n1O,.,-6,.,.,.,.
Cc1ccc(S(=O)(=O)Nc2ccc3c(c2)C(=O)N([C@@H](C)CO)C[C@@H](C)[C@@H](CN(C)C(=O)NC(C)C)OCCCC[C@H](C)O3)cc1,5,4,.,.,.,.
SMILES,CtBP-E1A blk,Six1-Eya2 inh,CBFb RUNX1 block,Gal4-VP16 FLuc,RORgamma inh,MBNL1 CUG block
CCCCn1nc(C(=O)Nc2ccc3c(c2)OCO3)c2ccccc2c1=O,-26,?,.,.,.,.
Cc1nc(S/C(=C\c2ccc(-c3ccc(C(=O)O)c(Cl)c3)o2)C(=O)O)n[nH]1,.,?,?,-2%,11%,?
O=C(CCC(=O)c1cccs1)NCC(c1ccc(F)cc1)N1CCOCC1 (configuration not stated),-27,0,.,.,.,.
COc1ccc2cc(CN(Cc3ccco3)Cc3nnnn3C3CCCCC3)c(=O)[nH]c2c1,1,-17,-8%,-8%,26%,4%
Cc1cc(C)c(N=C2C(=O)Nc3ccccc32)c(C)c1,-23,0,.,-2%,-33%,?
CNc1nc(-c2ccccn2)nnc1-c1ccccc1,-95*,-93*,.,3%,-6%,-1%
c1ccc(C2=NNC(=NCc3ccc4c(c3)OCO4)SC2)cc1,6,-29,-29%,?,?,-7%
O=C(COc1ccccc1Cl)NCCCNC(=O)c1cccnc1,0,4,.,1%,-2%,-6%
COc1cccc(/C=N/NC(=O)CSc2cccc3cccnc23)c1,-94*,-94*,-17%,?,8.9µM*,?
NC(=S)N/N=C1\CCSc2ccc(Cl)cc21,3,5,10%,10µM*,2µM*,-7%
C[C@@]12CCc3occc3[C@H]1CC[C@]13CC(=O)[C@@H](CC[C@H]12)C3,.,.,16%,-4%,-15%,.
CNC[C@@H](Cc1ccccc1)NC[C@@H](CC1CCCCC1)NCCCc1ccccc1,-22,12,.,?,?,4%
COc1cc2c(cc1OC)C(c1ccc(-c3ccc(Cl)cc3Cl)o1)=NCC2,-26,-27,-9%,20µM*,6.3µM*,?
COc1ccc(Cl)cc1NC(=S)NCCC(c1ccccc1)c1ccccc1,-1,-15,-1%,4.5µM*,7.1µM*,?
COC(=O)c1ccc(NC(=O)c2ccc3nc(C)sc3c2)cc1,2,14,.,2%,0%[1.91 µM],?
COc1cc(/C=N/Nc2nc(=O)[nH]nc2C)cc(OC)c1O,?,?,0%,-14%[10 µM],-32%,?
CCc1ccc(-n2c(SCC(=O)c3ccc4c(c3)NC(=O)CO4)nc3ccccc3c2=O)cc1,7,8,-5%,-1%,2.5µM*,-4%
COC(=O)c1c(NC(=O)/C=C/C(=O)O)sc(C)c1-c1ccc(C)c(C)c1,-2,-12,-1%,-5%,4.5µM*,6%
